Experimental data published in PubChem BioAssay (NCATS).
Inconclusive results are not listed. Activity calls are given as the source filed them. Unless noted, calls come from the whole dose curve; as a rule, active = well fitted curve in the direction sought with a large enough effect; inconclusive = small, poorly fitted or top-dose-only effect, or another doubt; inactive = no such curve, though single readings can be large; an effect the other way counts as inactive or inconclusive.

Key:
[1] = qHTS to identify inhibitors of the type 1 interferon - major histocompatibility complex class I in skeletal muscle: primary screen against the NCATS LOPAC collection (AID 1347405);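 note: human myoblasts with HiBiT tag on endogenous HLA-B stimulated by IFN-beta; lytic HiBiT luminescence reporting HLA-B protein level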
In short: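 IFN-beta-stimulated (4 ng/ml) HLA-B HiBiT knock-in myoblasts, compound-treated 24 hrs up to 46 uM final; signal via LgBiT complementation and furimazine luminescence.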

[2] = qHTS to identify inhibitors of the type 1 interferon - major histocompatibility complex class I in skeletal muscle: primary screen against the NCATS Pharmaceutical Collection (AID 1347407);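 note: luminescence of HiBiT knocked into endogenous HLA-B as interferon-induced MHC class I level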
In short: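 Luminescence from HiBiT-tagged endogenous HLA-B*08:01 served as the read-out of IFN-beta-induced MHC class I in CRISPR-engineered C25cl48 myoblasts. Cells received 4 ng/ml IFN-beta plus compound (high final 46 uM, […]) for 24 h.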

[3] = qHTS for inhibitors of adenylyl cyclases using a fission yeast platform: a pilot screen against the NCATS LOPAC library (AID 1347410)
In short: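 Fission yeast qHTS: CHP2027 cells (AC9-GNAS-PDE4D2, fbp1-GFP), 5x10^6 cells/mL working density, EMM + His/Lys/Ura; LOPAC at up to 57 µM final; 18 h dark, 30C; GFP by laser cytometry. DPI positive control, DMSO vehicle.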

[4] = target: Protein phosphatase 1D (Homo sapiens) (UniProt O15297); experiment: RapidFire Mass Spectrometry qHTS Assay for Modulators of WT P53-Induced Phosphatase 1 (WIP1) (AID 1347424);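 note: amount of dephosphorylated VEPPL-S-QETFS peptide product formed by WIP1; series mostly up to about 63 µM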
Chain of Protein phosphatase 1D (Homo sapiens) (O15297 whole entry, looked up): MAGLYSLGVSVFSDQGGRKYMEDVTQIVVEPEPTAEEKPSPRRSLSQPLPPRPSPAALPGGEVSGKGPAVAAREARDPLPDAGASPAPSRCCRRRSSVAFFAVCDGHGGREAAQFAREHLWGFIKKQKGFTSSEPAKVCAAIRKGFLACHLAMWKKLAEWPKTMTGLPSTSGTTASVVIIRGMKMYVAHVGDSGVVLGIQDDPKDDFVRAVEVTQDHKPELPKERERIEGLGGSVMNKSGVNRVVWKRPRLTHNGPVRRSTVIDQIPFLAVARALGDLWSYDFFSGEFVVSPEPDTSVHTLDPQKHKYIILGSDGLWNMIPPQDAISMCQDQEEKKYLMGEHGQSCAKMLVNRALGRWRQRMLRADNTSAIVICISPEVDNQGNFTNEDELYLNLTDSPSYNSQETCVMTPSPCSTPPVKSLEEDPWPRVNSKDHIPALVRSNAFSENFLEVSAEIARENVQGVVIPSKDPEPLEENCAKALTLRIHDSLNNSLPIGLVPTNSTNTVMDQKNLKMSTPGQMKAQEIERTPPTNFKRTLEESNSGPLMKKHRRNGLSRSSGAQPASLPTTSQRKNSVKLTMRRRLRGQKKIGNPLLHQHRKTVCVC
In short: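 RapidFire mass spectrometry measured dephosphorylated peptide after 5 min room-temperature reaction of 2 uM VEPPL-pS-QETFS with 10 nM WIP1 (50 mM Tris-HCl pH 7.5, 30 mM MgCl2, 0.1 mM EGTA, BSA), following 1 hr compound preincubation; 1 uM isotope-labelled product standard.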

[5] = target: Protein phosphatase 1D (Homo sapiens) (UniProt O15297); experiment: Rhodamine-PBP qHTS Assay for Modulators of WT P53-Induced Phosphatase 1 (WIP1) (AID 1347425)
In short: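 WIP1 (5 nM final) was preincubated with compound for 1 hour at room temperature. It then dephosphorylated 10 uM VEPPL-pS-QETFS peptide in Tris-HCl pH 7.5 with 30 mM MgCl2. Released Pi was detected by 10 uM Rh-PBP fluorescence (ex 525/em 598 nm) read at 1-min intervals for 11 min, as delta f1 - f0.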

[6] = Validation qHTS assay for inhibitors of Activation Induced Cytidine Deaminase (AID): UDG Counterscreen signal (AID 1347427)
In short: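 Fluorescence at 560 nm excitation, 665 nm emission reports UDG signal after 250 mM NaOH (2x) addition and 30 min. Enzymes (AID 1 uM, UDG 2 U/mL, at 4/3x) preincubated 10 min with compound, then 4 h with 4x 250 nM DJC20/DJC23 substrate at room temperature.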

[7] = target: Single-stranded DNA cytosine deaminase (Homo sapiens) (UniProt Q9GZX7); experiment: Validation qHTS assay for inhibitors of Activation Induced Cytidine Deaminase (AID): AID signal (AID 1347429)
Chain of Single-stranded DNA cytosine deaminase (Homo sapiens) (Q9GZX7 whole entry, looked up): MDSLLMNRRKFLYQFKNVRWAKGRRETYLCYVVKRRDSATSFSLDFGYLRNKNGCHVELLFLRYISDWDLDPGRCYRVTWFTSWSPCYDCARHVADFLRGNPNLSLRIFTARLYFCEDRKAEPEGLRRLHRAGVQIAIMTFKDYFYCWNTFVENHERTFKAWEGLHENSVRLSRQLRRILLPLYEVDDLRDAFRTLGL
In short: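 Compounds (up to 114 uM final) are tested against AID plus UDG using DJC20/DJC23 FRET substrate. Reactions incubate 4 hr at room temperature, receive NaOH for 30 min, and are read at Ex 540/Em 590 nm.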

[8] = Primary qHTS for inhibitors of SARS-S pseudo-typed particle cell entry (AID 1479145; calls by dose curve; note: nearly all actives have a fitted effect of over 45% in size)
[9] = Confirmatory qHTS for VERO E6 Cytotoxicity Assay: Counterscreen for SARS-CoV-2 CPE Assay (AID 1508605; calls by dose curve; note: series mostly up to about 20 µM; nearly all actives have a fitted effect of over 60% in size)
[10] = target: Calcium and integrin-binding protein 1 (Homo sapiens) (UniProt Q99828); experiment: Validation qHTS for Identification of Calcium Integrin Binding protein 1 (CIB1) Competitor (AID 1508618)
Chain of Calcium and integrin-binding protein 1 (Homo sapiens) (Q99828 whole entry, looked up): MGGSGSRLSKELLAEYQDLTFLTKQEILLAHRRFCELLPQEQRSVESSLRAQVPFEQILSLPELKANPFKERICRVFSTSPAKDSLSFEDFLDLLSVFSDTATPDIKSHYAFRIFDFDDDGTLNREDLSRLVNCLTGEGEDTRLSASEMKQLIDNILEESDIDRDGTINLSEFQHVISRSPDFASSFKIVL
In short: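 Fluorescence polarization with 1 uM CIB1-GST and 100 nM FITC-alphaIIb peptide in HEPES pH 7.4, NaCl, 5 mM CaCl2, Tween20. Compounds at up to 114 uM final, preincubated with protein 15 min; read after 15 min more at RT.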

[11] = Primary qHTS for Huh7 cytotoxicity: counterscreen for inhibitors of MERS-S pseudotyped particle cell entry (AID 1479147; calls by dose curve)
[12] = Primary qHTS for inhibitors of MERS-S pseudo-typed particle cell entry (AID 1479149; calls by dose curve; note: nearly all actives have a fitted effect of over 60% in size)
[13] = Primary qHTS for Vero E6 cytotoxicity: counterscreen for inhibitors of SARS-S pseudo-typed particle cell entry (AID 1479150; calls by dose curve)
[14] = Primary qHTS for inhibitors of La Crosse Virus (LACV) - induced cell death in SH-SY5Y cells (AID 1508616);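 note: top concentration of the series differs between compounds; higher means more rescue of cells from virus-induced death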
In short: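 Screening measures cell viability in LACV-infected SH-SY5Y cultures. Compound was added before virus (0.01 MOI), and ATP was detected by luminescence 6 days later.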

[15] = qHTS to identify inhibitors of the type 1 interferon - major histocompatibility complex class I in skeletal muscle: primary screen against the NCATS Mechanism Interrogation Plate v5.0 (MIPE) Libary (AID 1347411); note: nearly all actives have a fitted effect of over 65% in size
In short: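 IFN-beta-driven (4 ng/ml) HLA-B-HiBit expression in CRISPR-tagged C25cl48 myoblasts; compounds 11-pt, 1:3, max 46 uM, 24 hr exposure; lytic NanoLuc complementation luminescence.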

Measured: Potency

O=C(CCCN1CCC2(CC1)C(=O)NCN2c1ccccc1)c1ccc(F)cc1
inactive: [1] | [2] | [3] | [4] | [5] | [6] | [7] | [8] | [9] | [10]

CC(C)=CC1C(C(=O)OCN2C(=O)C3=C(CCCC3)C2=O)C1(C)C (stereo unspecified)
inactive: [2] | [4] | [5]

Oc1ccc(Cl)cc1
inactive: [2] | [4] | [5] | [8] | [11] | [12] | [13] | [14]

COP(=S)(OC)Oc1ccc(S(=O)(=O)N(C)C)cc1
inactive: [2] | [4] | [5] | [8] | [11] | [12] | [13] | [14]

CCc1cc2c(s1)-n1c(C)nnc1CN=C2c1ccccc1Cl
inactive: [2] | [4] | [5] | [8] | [11] | [12] | [13] | [14]

C[C@]12CCC(=O)C=C1CC[C@@H]1[C@@H]2CC[C@]2(C)C(=O)CC[C@@H]12
inactive: [2] | [4] | [5] | [8] | [11] | [12] | [13] | [14]

C=C(C)[C@H]1CN[C@H](C(=O)O)[C@H]1CC(=O)O
inactive: [1] | [2] | [3] | [4] | [5] | [6] | [7] | [8] | [11] | [12] | [13] | [14] | [10]

CC(NC(C)(C)C)C(=O)c1cccc(Cl)c1 (stereo unspecified)
inactive: [1] | [2] | [3] | [15] | [4] | [5] | [6] | [7] | [8] | [11] | [12] | [13] | [14] | [10]

CN1C(=O)COc2c(C(=O)NC3CN4CCC3CC4)cc(Cl)cc21 (stereo unspecified)
inactive: [2] | [15] | [4] | [5] | [14]

NC(=O)c1cc([N+](=O)[O-])cc([N+](=O)[O-])c1
inactive: [2] | [4] | [5] | [8] | [11] | [12] | [13] | [14]

CC(C)c1cccc(C(C)C)c1O
inactive: [1] | [2] | [3] | [15] | [5] | [6] | [7] | [8] | [11] | [12] | [13] | [14] | [10]

COP(=S)(OC)Oc1ccc(SC)c(C)c1
inactive: [2] | [4] | [5] | [8] | [11] | [12] | [13] | [14]
